TrxR1 substrate = is turned over as a substrate by rat TrxR1. 390,000 compounds, 0.01% hits. purified TrxR1 substrate turnover, NADPH consumption readout. Potency, µM (doses to about 114 µM). O89049; note: nearly all actives have a fitted effect of over 50% in size
Target sequence (O89049 whole entry, looked up): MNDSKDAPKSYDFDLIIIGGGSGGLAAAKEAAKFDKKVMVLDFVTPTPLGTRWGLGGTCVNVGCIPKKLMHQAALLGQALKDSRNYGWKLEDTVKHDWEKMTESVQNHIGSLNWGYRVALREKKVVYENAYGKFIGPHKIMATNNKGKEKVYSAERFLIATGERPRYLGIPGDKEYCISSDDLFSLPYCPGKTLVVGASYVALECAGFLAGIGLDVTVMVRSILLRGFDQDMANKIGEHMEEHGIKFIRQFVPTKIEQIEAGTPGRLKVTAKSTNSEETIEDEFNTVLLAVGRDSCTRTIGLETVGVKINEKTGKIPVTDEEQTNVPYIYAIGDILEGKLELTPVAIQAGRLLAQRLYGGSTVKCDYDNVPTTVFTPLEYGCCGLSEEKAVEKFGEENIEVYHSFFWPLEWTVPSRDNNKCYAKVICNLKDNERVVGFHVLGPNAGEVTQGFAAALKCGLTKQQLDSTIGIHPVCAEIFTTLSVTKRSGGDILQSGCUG
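Rat TrxR1, dispensed at 90 nM, was prereduced with 400 uM NADPH (final) for 5 min at ~22 deg C, then incubated with compound 15 min before 400 uM selenite. A first-read NADPH fluorescence drop versus no-compound background flagged substrates.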
TrxR1 inh = blocks rat thioredoxin reductase 1. 390,000 compounds, 1% hits. Potency, µM (series often up to 114 µM), actives largely listed as inhibitors. AID 588453. recombinant rTrxR1, NADPH fluorescence consumption, selenite substrate; note: nearly all actives have a fitted effect of over 65% in size
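Rat TrxR1 (90 nM in the dispensed reagent) was pre-reduced with 400 uM NADPH for 5 min at room temperature, then incubated with compound for 15 min. After 400 uM selenite was added, NADPH fluorescence (Ex 340/Em 450 nm) was followed for 8 min.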
FBPA coupling cs = coupling enzyme interference in Giardia aldolase counter-screen; coupling enzyme system counterscreen, AmpLite Red fluorescence; 290,000 compounds, 0.67% hits; activity change, negative = inhibition, % at 58.2 µM, hits read low; in the data active = activity change below about -30%
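Fluorescence at 525 nm excitation and 598 nm emission measured inhibition of the coupled detection system without aldolase. Compounds (at 57.5 uM final) were preincubated 10 min at room temperature with coupling enzyme reagent before a 20 min substrate/AmpLite Red step.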
GALK inhibitor = blocks human galactokinase activity. Purified GALK, Kinase-Glo residual ATP luminescence. Potency, µM (top dose mostly 57.5 µM), most hits filed as inhibitors. 270,000 compounds, 0.007% hits. AID 1868
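The enzyme phosphorylates galactose (100 uM) using ATP (35 uM); inhibition is detected as higher residual ATP, quantified by bioluminescence after 1 h reaction at room temperature, pH 8.0.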
RORgamma inh = ROR gamma (mouse) transcription inhibition; 310,000 compounds, 5.4% hits; P51450; Potency, µM (doses to about 53.6 µM), hits mostly inhibitors; Drosophila S2 Gal4-RORgamma UAS-luciferase reporter, 20 h; note: nearly all actives have a fitted effect of over 60% in size
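Read-out: Photinus luciferase luminescence; inhibitors lower reporter signal. Insect Schneider cells with Gal4-ROR gamma fusion under metallothionein promoter, UAS reporter; 700 uM final copper sulfate induction, 20 hr, ambient temperature.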
Gal4-VP16 FLuc = Gal4-VP16 reporter inhibition counter-screen | Potency, µM (top dose mostly 53.6 µM), actives largely listed as inhibitors | Drosophila S2 Gal4-VP16 UAS-luciferase, luminescence, 20 h | 310,000 compounds, 3.5% hits;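 note: Gal4-VP16 expression switched on by copper sulfate through the metallothionein promoter; nearly all actives have a fitted effect of over 50% in size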
Large screens that a line does not name were inactive; ! = repeats disagree. Only some compounds are listed: those with a hit (about 5.9% of all), similar ones and a draw of the others. Unless noted, calls come from the whole dose curve; as a rule, active = well fitted curve in the direction sought with a large enough effect; inconclusive = small, poorly fitted or top-dose-only effect, or another doubt; inactive = no such curve, though single readings can be large; an effect the other way counts as inactive or inconclusive.

COc1ccc(NC(=S)NNC(=O)C2CC2c2ccc(C)cc2)cc1 (stereo not given)	none (no result: GALK inhibitor)
COc1cccc(-n2sc3c(c2=S)-c2cc(OC)ccc2NC3(C)C)c1	RORgamma inh inconclusive
Cc1ccc(S(=O)(=O)NNC(=O)C(=O)NNc2ccccn2)cc1	RORgamma inh 8.9µM
CC1CCc2c(C(=O)Nc3nccs3)csc2C1 (stereo not given)	RORgamma inh 3.5µM, Gal4-VP16 FLuc 8.9µM
Cc1cc(Cl)ccc1NC(=S)N1CCN(Cc2ccc3c(c2)OCO3)CC1	RORgamma inh inconclusive, Gal4-VP16 FLuc inconclusive (no result: GALK inhibitor)
Cc1ccc(C)n1-c1ccc(N(C)C)cc1	TrxR1 inh inconclusive, FBPA coupling cs -30
COc1cccc(N2CCN(C(=S)Nc3cc(C)cc(C)c3)CC2)c1	RORgamma inh 3.98µM
COc1cccc(N2CCN(C(=S)Nc3ccccc3OC)CC2)c1	none
NC(=O)[C@@H]1CCCN1C(=O)c1cc(COc2ccc3c(c2)CCCC3)on1	none (no result: FBPA coupling cs)
CCOC(=O)C1CCN(CC(=O)Nc2c(C(=O)OC)[nH]c3cccc(C)c23)CC1	none
O=C(/C=C/c1ccc(F)cc1)NC(=S)N1CCCCC1c1cccnc1 (stereo not given)	RORgamma inh 5µM, Gal4-VP16 FLuc inconclusive
COCCCNC(=S)NNC(=S)NCCCOC	RORgamma inh inconclusive
CCN(CC)C(=S)NC(=O)c1ccc(OC)c(Br)c1	RORgamma inh 0.355µM, Gal4-VP16 FLuc 0.501µM (no result: GALK inhibitor)
CCOc1ccc(S(=O)(=O)Nc2ccc(C(=O)N3CCC3)cc2)cc1	none (no result: FBPA coupling cs, GALK inhibitor, RORgamma inh, Gal4-VP16 FLuc)
CCOC(=O)N1CCN(C(=O)CSCC(=O)Nc2nc(-c3ccc(-c4ccccc4)cc3)cs2)CC1	RORgamma inh inconclusive, Gal4-VP16 FLuc 6.3µM
S=c1[nH]c(-c2ccc(Cl)cc2)cs1	RORgamma inh 7.1µM
O=C1N(c2ccccc2C(F)(F)F)O[C@@]1(c1ccccc1)C1CCCC1	none (no result: FBPA coupling cs, GALK inhibitor, RORgamma inh, Gal4-VP16 FLuc)
CC(=O)c1ccc(C(=O)Nc2nnc(-c3ccc(Cl)cc3)o2)cc1	Gal4-VP16 FLuc 2.5µM
COc1ccc(/C(C)=N/Nc2ncc(Cl)cc2Cl)c(O)c1	RORgamma inh 0.11µM, Gal4-VP16 FLuc 0.79µM
Cc1cccc(CS(=O)(=O)c2ncc(Cl)c(C(=O)Nc3nc4ccc(F)cc4s3)n2)c1	TrxR1 inh 3.16µM (no result: FBPA coupling cs, GALK inhibitor, RORgamma inh, Gal4-VP16 FLuc)
Cn1nc(C(=O)Nc2cc(F)ccc2F)c2c1-c1ccccc1SC2	none (no result: FBPA coupling cs, GALK inhibitor, RORgamma inh, Gal4-VP16 FLuc)
CC(=O)N1CCc2cc(C(=O)CN3CCC(C)CC3)ccc21	TrxR1 inh inconclusive
O=[N+]([O-])c1ccccc1/C=C/C=N/N1CCCCC1	none
CN(C)CCNC(=O)c1cc2c(s1)-c1ccc(Cl)cc1SC2	RORgamma inh 10µM, Gal4-VP16 FLuc inconclusive (no result: GALK inhibitor)
NS(=O)(=O)c1ccc(NC(=O)CN2C(=O)CCC2=O)cc1	none
COc1cccc(NC(=S)N(CCCN2CCCC2)Cc2cccn2Cc2ccc(Cl)cc2)c1	RORgamma inh inconclusive, Gal4-VP16 FLuc inconclusive
CC(=O)Oc1ccc2c(c1)OC(c1ccccc1)CC21CC(C)(C)NC(=S)N1 (stereo not given)	RORgamma inh 10µM, Gal4-VP16 FLuc inconclusive
O=c1c(C(c2c(O)nc3n(c2=O)CCS3)c2cccc3ccccc23)c(O)nc2n1CCS2	TrxR1 inh 11µM
O=C(CSc1ccc(-c2nc3ccccc3[nH]2)cn1)N1CCN(C(=O)c2ccco2)CC1	TrxR1 inh 1.41µM
COc1ccc(CNC(=S)Nc2cccc(C)c2C)cc1	RORgamma inh 2.51µM, Gal4-VP16 FLuc 7.94µM
O=c1c(O)c(-c2cccs2)oc2ccc(Cl)cc12	RORgamma inh 11µM, Gal4-VP16 FLuc inconclusive
O=C(NCCc1cccs1)c1ccc(Cl)cc1	RORgamma inh 8.9µM, Gal4-VP16 FLuc inconclusive
Cc1cc2nc3c(=O)[nH]c(=O)nc-3n(C)c2cc1C=O	FBPA coupling cs -38, RORgamma inh 10µM (no result: TrxR1 substrate, TrxR1 inh, GALK inhibitor)
O=C(c1ccccc1)N(Cc1nc2ccccc2c(=O)[nH]1)C1CCCCC1	RORgamma inh inconclusive
CCOC(=O)N1CCN(C2=Nc3cccc4cccc2c34)CC1	FBPA coupling cs -57

High-throughput results: PubChem, National Center for Advancing Translational Sciences (NCATS)
